Our source for the growth values is PubChem BioAssay (NCI).

About 83,000 compounds went through this panel and 20% of them were active in at least one assay; those are over-represented in the sample as a whole.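 Step 1: grow cells in 96-well plates. Step 2: add test compound at a single concentration. Step 3: incubate 48 h. Step 4: record percent growth.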 Unmarked numbers belong to inactive results. Activity calls are given as the source filed them. How the source made its calls: active means growth percent below 10; inactive means the rest.

Some test systems named below: HCT-15 colon; SNB-75 CNS; SNB-19 CNS; U251 CNS; PC-3 prostate; SK-MEL-5 melanoma; UACC-62 melanoma; LOX IMVI melanoma; SK-MEL-28 melanoma; SK-MEL-2 melanoma; EKVX NSCLC; SN12C renal; UO-31 renal; TK-10 renal; ACHN renal; CAKI-1 renal; A498 renal; CCRF-CEM leukemia; MOLT-4 leukemia.
Assay in all cases: NCI-60 one-dose screen, 48 h (100 = growth as untreated, 0 = no growth, -100 = all killed)
Common to all, as to details: 10 µM unless noted

`Fc1ccc(/C=C/[C@@H]2C[C@@H](F)CCO2)cc1`: the growth with HCT-15 colon is 93.7%; in the assay with SNB-75 CNS it was 99.3%; with SNB-19 CNS it was 93.8%; in the assay with U251 CNS, 111%; with PC-3 prostate, 43.6%; with SK-MEL-5 melanoma, 98%. Besides, the growth in the assay on UACC-62 melanoma was 90.9%; with LOX IMVI melanoma it was 96.9%; in the assay on SK-MEL-28 melanoma, 92.9%; in the assay with SK-MEL-2 melanoma it was 110%; in the assay on EKVX NSCLC, 97.3%; with SN12C renal, 100%. Also, the growth with UO-31 renal is 87%; with TK-10 renal, 94.2%; with ACHN renal, 101%; in the assay on CAKI-1 renal, 86.8%; in the assay on A498 renal, 109%; with CCRF-CEM leukemia, 86.8%. The growth in the assay with MOLT-4 leukemia is 70.1%.

For the molecule `Cc1ccc(NC(=O)c2sc3nc(C)c(C(O)c4ccccc4)cc3c2N)cc1` (stereo not given), the growth in the assay on HCT-15 colon is 9.64% (active); in the assay with SNB-75 CNS it was 22.5%; with SNB-19 CNS it was 24.5%; in the assay on U251 CNS it was 13.9%; in the assay with PC-3 prostate, 19.6%; in the assay with SK-MEL-5 melanoma, 12.7%. Besides, the growth is 28.8% in the assay on UACC-62 melanoma; 23.5% with LOX IMVI melanoma; 57.6% with SK-MEL-28 melanoma; 42.5% in the assay on SK-MEL-2 melanoma; 48% with EKVX NSCLC; 18.9% in the assay with SN12C renal. Besides, the growth with UO-31 renal is 41.6%; in the assay on TK-10 renal, 53%; in the assay on ACHN renal it was 32.8%; in the assay with CAKI-1 renal, 33.8%; in the assay with A498 renal, -8.03% (active); in the assay with CCRF-CEM leukemia it was 7.67% (active). Moreover, the growth with MOLT-4 leukemia was 18.1%.

For the molecule `COC(=O)c1nc(-c2ccccc2)oc1S(=O)(=O)N1CCCC(C)C1` (stereo not given), the growth is 37.2% in the assay on HCT-15 colon; 105% with SNB-75 CNS; 91.5% with SNB-19 CNS; 90.8% with U251 CNS; 71.6% in the assay with PC-3 prostate; 85.2% with SK-MEL-5 melanoma. Further, the growth is 84.7% in the assay on UACC-62 melanoma; 61.6% in the assay on LOX IMVI melanoma; 84.9% in the assay with SK-MEL-28 melanoma; 96.7% in the assay on SK-MEL-2 melanoma; 100% with EKVX NSCLC; 84.4% with SN12C renal. In addition, the growth in the assay with UO-31 renal was 65.7%; in the assay on TK-10 renal, 50.6%; in the assay on ACHN renal, 66.7%; with CAKI-1 renal it was 92.6%; in the assay with A498 renal, 92.9%; with CCRF-CEM leukemia, 1.21% (active). For the same molecule, in the assay on MOLT-4 leukemia, the growth was 6.09% (active).

For `COc1ccc2c(c1)CC[C@@H]1[C@@H]2CC[C@]2(C)C3C(=CC(COC(C)=O)C4C(=O)N(c5ccc(Cl)cc5)C(=O)C43)C[C@@H]12` (stereo not given in full), the growth with HCT-15 colon was 94.3%; in the assay on SNB-75 CNS it was 90.5%; in the assay on SNB-19 CNS, 110%; in the assay on U251 CNS, 102%; in the assay on PC-3 prostate it was 82%; in the assay with SK-MEL-5 melanoma, 93.4%. Also, the growth in the assay on UACC-62 melanoma is 83.2%; in the assay on LOX IMVI melanoma, 94%; in the assay on SK-MEL-28 melanoma, 106%; in the assay on SK-MEL-2 melanoma it was 108%; in the assay on EKVX NSCLC, 108%; with SN12C renal it was 101%. Moreover, the growth with UO-31 renal was 79.1%; with TK-10 renal, 120%; in the assay on ACHN renal it was 95.8%; in the assay on CAKI-1 renal, 108%; with A498 renal it was 108%; in the assay on CCRF-CEM leukemia it was 75.5%. Further, the growth with MOLT-4 leukemia was 63.9%.

Take `Nc1cc(C(=O)O)cc(-n2c(O)c(C=C3N=c4ccccc4=N3)sc2=S)c1`: the growth in the assay on HCT-15 colon was 103%; in the assay on SNB-75 CNS, 80.7%; in the assay with SNB-19 CNS it was 103%; with U251 CNS it was 107%; with PC-3 prostate, 92.4%; in the assay on SK-MEL-5 melanoma it was 97.9%. In addition, the growth is 86.7% in the assay on UACC-62 melanoma; 95.8% in the assay on LOX IMVI melanoma; 104% with SK-MEL-28 melanoma; 101% in the assay on SK-MEL-2 melanoma; 99.4% in the assay on EKVX NSCLC; 95.8% in the assay with SN12C renal. Moreover, the growth with UO-31 renal is 69.5%; in the assay on TK-10 renal, 103%; in the assay with ACHN renal, 99%; in the assay on CAKI-1 renal, 86.8%; with A498 renal, 102%; in the assay on CCRF-CEM leukemia, 106%. Besides, the growth in the assay on MOLT-4 leukemia was 103%.

For `O=C(CCCCCCCC(=O)N1CCCCC1)N1CCCCC1`, the growth in the assay on HCT-15 colon is 96.8%; with SNB-75 CNS it was 78.8%; with SNB-19 CNS, 105%; with U251 CNS, 102%; with PC-3 prostate it was 95.3%; with SK-MEL-5 melanoma, 97.1%. The growth in the assay with UACC-62 melanoma was 91%; in the assay with LOX IMVI melanoma it was 88.1%; in the assay with SK-MEL-28 melanoma it was 102%; in the assay with SK-MEL-2 melanoma, 103%; with EKVX NSCLC it was 100%; in the assay with SN12C renal it was 99.4%. Besides, the growth with UO-31 renal was 71.4%; in the assay on TK-10 renal it was 97.3%; in the assay with ACHN renal, 97.8%; with CAKI-1 renal, 89.4%; with CCRF-CEM leukemia, 116%; in the assay on MOLT-4 leukemia, 126%.

For the molecule `CC(C)(C)c1ccc(C(=O)N/N=C/c2ccc(O)cc2O)cc1`, the growth is 14.1% in the assay on HCT-15 colon; 28.4% in the assay with SNB-19 CNS; 19.6% in the assay on U251 CNS; 34.9% in the assay with PC-3 prostate; -46.1% (active) in the assay with SK-MEL-5 melanoma; 4.25% (active) with UACC-62 melanoma. The growth in the assay with LOX IMVI melanoma was 2.62% (active); in the assay on SK-MEL-28 melanoma, 27.8%; in the assay with SK-MEL-2 melanoma, 38.3%; in the assay on EKVX NSCLC it was 21.5%; with SN12C renal it was 23.3%; in the assay with UO-31 renal, 12.2%. Also, the growth is 40.1% with TK-10 renal; 15.2% in the assay on ACHN renal; 15% in the assay on CAKI-1 renal; 13.6% in the assay with A498 renal; 9.83% (active) with CCRF-CEM leukemia; 13.3% in the assay on MOLT-4 leukemia.

`COC(=O)/C(CCC=C(C)C)=C1\[C@@H](OC(C)=O)C[C@@]2(C)[C@H]1C/C(=N/O)[C@H]1[C@@]3(C)CC/C(=N\O)[C@@H](C)[C@@H]3CC[C@@]12C`: the growth with HCT-15 colon is 88.4%; in the assay with SNB-75 CNS, 86.9%; in the assay with SNB-19 CNS, 88.9%; with U251 CNS, 91.5%; in the assay with PC-3 prostate, 70.9%; with SK-MEL-5 melanoma, 98.9%. Also, the growth was 93.7% in the assay with UACC-62 melanoma; 78.1% with LOX IMVI melanoma; 111% in the assay with SK-MEL-28 melanoma; 96.7% with SK-MEL-2 melanoma; 100% in the assay with EKVX NSCLC; 95.1% in the assay on SN12C renal. Moreover, the growth in the assay on UO-31 renal is 77.5%; with TK-10 renal it was 119%; in the assay with ACHN renal, 102%; in the assay with CAKI-1 renal it was 76.1%; with A498 renal, 111%; with CCRF-CEM leukemia, 87.3%. For the same molecule, the growth in the assay on MOLT-4 leukemia is 72.1%.
